# Source: PubChem BioAssay (NCATS)
# Inconclusive results are not listed. A number with no mark means an inactive call. Calls of active or inactive are those of the source. The call rests on the fitted dose curve; in most records, active means well fitted curve in the direction sought with a large enough effect in the repeat runs; inconclusive means weak or mixed curves; inactive means no such curve, though single readings can be large; an effect the other way counts as inactive or inconclusive.
# Target: Cytochrome P450 2D6 (Homo sapiens) (UniProt P10635)
# Assay: Cytochrome P450 family 2 subfamily D member 6 (CYP2D6) small molecule antagonists: luciferase biochemical (cell-free) qHTS assay (AID 1645840); further: nearly all actives have a fitted effect of over 55% in size; on activity change, negative = inhibition: on the % scale 0 is the no-effect control and ±100 the full control effect
# Conditions: P450-Glo CYP2D6 enzyme, luciferin luminescence, 1 h; series mostly up to 57.4 µM; activity change, negative = inhibition: at the top concentration
# Method in brief: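 P450-Glo CYP2D6 system: proluciferin substrate converted by enzyme to luciferin, read by luminescence proportional to activity. Enzyme-substrate mix with compound 10 min at room temperature, then NADPH regeneration 1 h before detection reagent.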
# Potency means the concentration at half of the fitted maximal effect.
# Sequence of Cytochrome P450 2D6 (Homo sapiens) (P10635 whole entry, looked up): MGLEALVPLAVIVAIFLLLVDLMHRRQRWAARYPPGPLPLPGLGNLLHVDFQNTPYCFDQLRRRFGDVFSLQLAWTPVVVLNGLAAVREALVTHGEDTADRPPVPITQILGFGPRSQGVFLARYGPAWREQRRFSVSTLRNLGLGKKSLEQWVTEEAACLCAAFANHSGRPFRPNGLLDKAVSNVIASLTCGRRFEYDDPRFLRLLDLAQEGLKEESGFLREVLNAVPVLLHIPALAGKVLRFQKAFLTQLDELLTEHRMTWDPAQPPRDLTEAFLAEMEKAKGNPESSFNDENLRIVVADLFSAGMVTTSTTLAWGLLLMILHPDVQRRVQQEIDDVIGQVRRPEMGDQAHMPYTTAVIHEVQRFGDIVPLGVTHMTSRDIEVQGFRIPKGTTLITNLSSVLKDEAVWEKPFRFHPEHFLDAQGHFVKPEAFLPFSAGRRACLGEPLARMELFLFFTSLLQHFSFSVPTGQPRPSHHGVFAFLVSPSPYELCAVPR
Structure (SMILES),Potency,"activity change, negative = inhibition"
NCCNc1ccc(NCCN)c2c1C(=O)c1ccncc1C2=O,2.68 µM (active),
Cc1ccnc(NC(c2cc(C)ccc2O)c2ccc3cccnc3c2O)c1 (configuration not stated),,-21.7%
C=CC1=C(C(=O)O)N2C(=O)[C@@H](NC(=O)/C(=N\OCC(=O)O)c3csc(N)n3)[C@H]2SC1,,2.72%
CN[C@@H](C)C(=O)N[C@H](C(=O)N1CCC[C@H]1c1nc(C(=O)c2ccc(F)cc2)cs1)C1CCCCC1,,-18.4%
Cc1cc(Cl)ccc1NC(=O)Cn1nc(C)c2c(C)n(-c3ccccc3)nc2c1=O,,7.51%
CCn1c(N)c(C(=O)NC)c(=O)c2ccc(C#C[C@@](C)(O)COC)nc21,,12.7%
O=C(O)[C@@H]1CCCN1,,20.5%
Cc1cc2c(F)c(Oc3ncnn4cc(OC[C@@H](C)OC(=O)[C@H](C)N)c(C)c34)ccc2[nH]1,10.7 µM (active),
COc1ccc(OC)c(/C=C(\C#N)c2nc3ccccc3c(=O)[nH]2)c1,,6.16%
CC[C@H]1OC(=O)[C@H](C)[C@@H](O[C@H]2C[C@@](C)(OC)[C@@H](O)[C@H](C)O2)[C@H](C)[C@@H](O[C@@H]2O[C@H](C)C[C@H](N(C)C)[C@H]2O)[C@](C)(OC)C[C@@H](C)C(=O)[C@H](C)[C@@H](O)[C@]1(C)O,,12.8%
CCC=CCC=CCC=CCCCCCCCC(=O)O,,-25%
C[C@@H]1C[C@H]2[C@@H]3C[C@H](F)C4=CC(=O)C=C[C@]4(C)[C@@]3(F)[C@@H](O)C[C@]2(C)[C@@]1(O)C(=O)COC(=O)C(C)(C)C,,-8.99%
CN[C@@H]1[C@@H](O)[C@@H](O[C@@H]2[C@@H](O)[C@H](O[C@H]3O[C@H]([C@@H](C)NC)CC[C@H]3N)[C@@H](N)C[C@H]2N)OC[C@]1(C)O,,3.63%
O=C(CSc1nc(-c2ccc(F)cc2)nc2c1Cc1ccccc1O2)Nc1cccc(C(=O)O)c1,,15.1%

# Target: Cytochrome P450 3A4 (Homo sapiens) (UniProt P08684)
# Assay: Cytochrome P450 family 3 subfamily A member 4 (CYP3A4) small molecule antagonists: luciferase qHTS assay (AID 1645841); further: nearly all actives have a fitted effect of over 45% in size
# Conditions: P450-Glo CYP3A4 enzyme assay, luciferin luminescence; series mostly up to 57.4 µM; activity change, negative = inhibition: at the top concentration
# Method in brief: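 P450-Glo CYP3A4 enzyme with proluciferin substrate preincubated 10 min with compound at room temperature, then NADPH regeneration 1 h. Luciferin detection reagent added for 20 min; luminescence recorded. Ketoconazole positive control.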
# Sequence of Cytochrome P450 3A4 (Homo sapiens) (P08684 whole entry, looked up): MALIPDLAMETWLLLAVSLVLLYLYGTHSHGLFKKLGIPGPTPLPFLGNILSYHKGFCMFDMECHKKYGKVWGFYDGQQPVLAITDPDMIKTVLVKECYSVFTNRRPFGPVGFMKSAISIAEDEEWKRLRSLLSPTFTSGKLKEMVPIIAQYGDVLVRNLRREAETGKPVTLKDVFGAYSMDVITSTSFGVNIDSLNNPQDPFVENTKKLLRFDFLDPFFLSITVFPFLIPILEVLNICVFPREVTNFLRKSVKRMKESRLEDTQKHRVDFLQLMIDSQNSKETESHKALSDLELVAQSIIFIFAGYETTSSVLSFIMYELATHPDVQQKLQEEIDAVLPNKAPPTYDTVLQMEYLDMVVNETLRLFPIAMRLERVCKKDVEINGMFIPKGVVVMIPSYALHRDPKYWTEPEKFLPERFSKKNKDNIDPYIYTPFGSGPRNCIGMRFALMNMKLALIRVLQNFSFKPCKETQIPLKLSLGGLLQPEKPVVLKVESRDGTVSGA
Structure (SMILES),"activity change, negative = inhibition",Potency
Cc1nc2c(-c3ccccc3)c(C)[nH]n2c(=O)c1Cc1ccc(Br)cc1,-6.3%,
CN[C@H](CC(C)C)C(=O)N[C@H]1C(=O)N[C@@H](CC(N)=O)C(=O)N[C@H]2C(=O)N[C@H]3C(=O)N[C@H](C(=O)N[C@H](C(=O)O)c4cc(O)cc(O)c4-c4cc3ccc4O)[C@H](O)c3ccc(c(Cl)c3)Oc3cc2cc(c3O[C@@H]2OC(CO)[C@@H](O)[C@H](O)[C@@H]2O[C@H]2C[C@](C)(N)[C@H](O)[C@H](C)O2)Oc2ccc(cc2Cl)[C@H]1O (some centres not stated),-6.63%,
Oc1ccc(C2(c3ccccc3F)CCC(F)(F)CC2)cc1,,12 µM (active)
